Assay in all cases: NCI-60 one-dose screen, 48 h (100 = growth as untreated, 0 = no growth, -100 = all killed)
Assay [1] relates to SR leukemia. The settings on record: 10 µM.
The test system of assay [2] is OVCAR-8 ovarian. The settings on record: 10 µM.
Assay [3] relates to OVCAR-5 ovarian. The settings on record: 10 µM.
In assay [4] the test system is OVCAR-4 ovarian. The settings on record: 10 µM.
Assay [5] deals with SK-OV-3 ovarian. The note with it: 10 µM.
Assay [6] deals with IGROV1 ovarian. The note with it: 10 µM.
The test system of assay [7] is OVCAR-3 ovarian. The settings on record: 10 µM.
For assay [8], the system named is NCI/ADR-RES ovarian. The note with it: 10 µM.
Assay [9] relates to T-47D breast. The settings on record: 10 µM.
Assay [10] has as its system BT-549 breast. The settings on record: 10 µM.
For assay [11], the system named is MDA-MB-435 melanoma. The note with it: 10 µM.
Assay [12] has as its system SW-620 colon. The settings on record: 10 µM.
Assay [13] concerns MCF7 breast. The settings on record: 10 µM unless noted.
The subject of assay [14] is HCT-116 colon. The settings on record: 10 µM.
For assay [15], the system named is HCC-2998 colon. The settings on record: 10 µM.
The test system of assay [16] is KM12 colon. The note with it: 10 µM.
Assay [17] relates to HS 578T breast. The settings on record: 10 µM.

Data on nine compounds can be found in PubChem BioAssay (NCI).

Structures are written as SMILES. The panel holds about 83,000 compounds, 20% with a hit somewhere; the sample as a whole holds those more often.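 Growth was measured after 48 h exposure to one concentration of compound in 96-well plates. Values under 10 count as active.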 Unmarked numbers belong to inactive results. Calls of active or inactive are those of the source.

Turning to `NC(CSC(c1ccccc1)(c1ccccc1)c1ccccc1)C(=O)O` (stereo not drawn), the growth is 15.3% in assay [1]; 22.6% in assay [2]; 41.8% in assay [3]; 74.6% in [4]; 17% in assay [5]; 63.3% in assay [6]. The growth was 15.9% in assay [7]; 93% in [8]; 15.5% in [9]; 47.4% in [10]; -66.6% (active) in [11]; 24.8% in assay [12]. Besides, the growth in assay [13] is 2.58% (active); in assay [14], 19.9%; in [15], 15.9%; in assay [16] it was 22.5%.

For `CCOC(=O)CSc1c([N+](=O)[O-])ncn1C`, the growth in assay [1] was 86.4%; in [2], 103%; in assay [3] it was 91.8%; in [4] it was 105%; in assay [5], 110%; in [6] it was 95.5%. Besides, the growth is 103% in assay [7]; 103% in assay [17]; 101% in assay [8]; 101% in assay [9]; 103% in [12]; 88.2% in assay [13]. Moreover, the growth is 103% in assay [14], 107% in assay [15] and 96.2% in assay [16].

Take `O=C(NCO)c1ccccc1`: the growth in assay [1] was 98.3%; in [2], 108%; in assay [3], 104%; in [4] it was 109%; in assay [5] it was 104%; in [6], 97.2%. Further, the growth in [7] was 104%; in assay [17] it was 111%; in [8], 109%; in assay [9], 102%; in [11], 108%; in [12], 103%. The growth in assay [13] was 101%; in assay [14], 105%; in assay [15], 111%; in [16], 102%.

As for `CC(C)(C)c1cc(O)c(C(C)(C)C)cc1O`, the growth in assay [1] is 92.5%; in assay [2], 93%; in assay [3], 97.2%; in assay [4], 74.6%; in [5] it was 125%; in assay [6], 110%. For the same compound, the growth is 99.2% in [7]; 98.8% in assay [17]; 100% in assay [8]; 95% in assay [9]; 81.3% in [10]; 91.9% in assay [11]. Moreover, the growth was 97% in assay [12], 83.7% in assay [13], 86.6% in assay [14] and 101% in assay [16].

Consider `Cc1c(O)cccc1O`, for which the growth is 84% in assay [1]; 106% in [2]; 106% in assay [3]; 108% in [4]; 97.1% in [5]; 159% in [6]. Moreover, the growth in [7] was 109%; in assay [17] it was 102%; in assay [8], 94.2%; in assay [9], 98.2%; in assay [11] it was 94.9%; in assay [12] it was 99.5%. For the same compound, the growth was 104% in [13], 103% in assay [14], 102% in assay [15] and 118% in assay [16].

As for `O=C1C=C(O)C(=O)C=C1O`, the growth in [1] is 98.2%; in assay [2], 103%; in assay [3] it was 108%; in assay [4], 118%; in assay [5], 87.9%; in assay [6], 111%. Moreover, the growth is 107% in assay [7]; 101% in assay [8]; 93.9% in assay [9]; 103% in [10]; 109% in assay [11]; 104% in assay [12]. For the same compound, the growth in [13] is 96.5%; in assay [14], 105%; in [15], 111%; in assay [16], 107%.

Consider `O/N=C/c1ccc(O)cc1O`, for which the growth in assay [1] is 110%; in [2], 94.1%; in assay [3], 94.7%; in assay [4], 109%; in [5], 103%; in [6], 117%. Also, the growth is 112% in assay [7]; 104% in assay [8]; 94% in [9]; 103% in assay [10]; 107% in [11]; 102% in assay [12]. The values for the growth in [13], in assay [14] and in assay [15] were 98.6%, 114% and 105%, respectively.

Turning to `CC1CC(O)CC(C)(C)C1` (stereo not drawn), the growth in assay [1] was 106%; in assay [2], 102%; in assay [3], 97.1%; in [4] it was 116%; in [5], 103%; in assay [6], 103%. Also, the growth is 93.5% in assay [7]; 110% in [8]; 104% in assay [9]; 102% in [10]; 101% in assay [11]; 110% in assay [12]. Also, the growth was 101% in assay [13], 99.8% in assay [14], 109% in [15] and 90.3% in assay [16].

Consider `Cc1cc2nc(CO)[nH]c2cc1C`, for which the growth in [1] was 122%; in [2], 101%; in [3] it was 100%; in [4] it was 103%; in [5] it was 108%; in assay [6], 108%. Also, the growth was 105% in [7]; 151% in [17]; 107% in assay [8]; 124% in assay [9]; 105% in assay [10]; 109% in assay [11]. For the same compound, the growth in [12] was 103%; in assay [13], 120%; in assay [14], 108%; in assay [15], 109%; in assay [16], 103%.
